Laboratory results as given in the antibiotic and cytotoxicity screens of Wong et al. (2023).
Screen size: about 39,000 compounds; about 3,300 (8.5%) were called active. The list comes from a sample in which actives are over-represented; it also holds similar structures and randomly drawn compounds.

What follows are compounds tested on HepG2 (assay: cytotoxicity call (relative viability < 0.9)). Settings: 10 µM.

Row | SMILES | cytotoxicity call
1 | COc1ccccc1CNC(=O)C[C@@H]1C[C@@H]2c3cc(NC(=O)c4ccc5c(c4)OCO5)ccc3O[C@@H]2[C@H](CO)O1 | inactive
2 | C[C@H](CO)N1C[C@H](C)[C@H](CN(C)Cc2ccc(C(=O)Nc3ccccc3N)cc2)Oc2ccc(NC(=O)Nc3ccc(F)cc3)cc2CC1=O | inactive
3 | COc1ccc(CN(C)C[C@H]2Oc3ccc(NC(=O)Nc4cccc5ccccc45)cc3CC(=O)N([C@@H](C)CO)C[C@@H]2C)cc1 | active
4 | C[C@@H]1CN([C@@H](C)CO)C(=O)Cc2cc(NS(=O)(=O)c3cn(C)cn3)ccc2O[C@@H]1CN(C)Cc1ccc(C(=O)O)cc1 | inactive
5 | C[C@@H]1CCCCO[C@H](CN(C)S(=O)(=O)c2cccs2)[C@@H](C)CN([C@@H](C)CO)C(=O)c2cc(NC(=O)Nc3ccc(F)cc3)ccc2O1 | inactive
6 | C[C@@H]1CN([C@@H](C)CO)C(=O)c2cc(NC(=O)Nc3ccc(F)cc3)ccc2O[C@@H]1CN(C)Cc1ccc(Oc2ccccc2)cc1 | active
7 | CCn1c(N)nc2c1c(=O)[nH]c(=O)n2C | inactive
8 | C[C@@H]1CN([C@H](C)CO)C(=O)c2cccc(NC(=O)Nc3ccc(F)cc3)c2O[C@H]1CN(C)CC1CCCCC1 | inactive
9 | C[C@@H]1CCCCO[C@@H](CN(C)Cc2ccc3c(c2)OCO3)[C@@H](C)CN([C@@H](C)CO)C(=O)c2cc(NS(=O)(=O)c3ccc(F)cc3)ccc2O1 | active
10 | CC(C)NC(=O)N(C)C[C@@H]1Oc2ccc(NC(=O)C3CCCCC3)cc2CC(=O)N([C@@H](C)CO)C[C@H]1C | inactive
11 | COCC#Cc1cnc2c(c1)C(=O)N([C@H](C)CO)C[C@H](C)[C@H](CN(C)C(=O)CN1CCOCC1)O2 | inactive
12 | CCCCc1oc2ccccc2c1C(=O)c1cc(I)c(OCCN(CC)CC)c(I)c1 | active
13 | COc1ccc(S(=O)(=O)N(C)C[C@@H]2OCCCC[C@H](C)Oc3ccc(NC(=O)c4ccccc4)cc3C(=O)N([C@H](C)CO)C[C@@H]2C)cc1 | inactive
14 | C[C@H]1CN([C@@H](C)CO)C(=O)c2cccc(NC(=O)c3ccc(-c4nccs4)cc3)c2O[C@@H]1CN(C)S(=O)(=O)c1cn(C)cn1 | inactive
15 | C[C@H]1CN([C@@H](C)CO)C(=O)c2cccc(NC(=O)Nc3ccc(F)cc3)c2O[C@H]1CN(C)S(C)(=O)=O | inactive
16 | COc1ccc(S(=O)(=O)N(C)C[C@@H]2OCCCC[C@@H](C)Oc3ccc(NC(=O)CCC(F)(F)F)cc3C(=O)N([C@@H](C)CO)C[C@@H]2C)cc1 | inactive
17 | C[C@@H]1CCCCO[C@@H](CN(C)C(=O)c2ccccc2)[C@@H](C)CN([C@H](C)CO)C(=O)c2cc(NC(=O)Nc3cccc4ccccc34)ccc2O1 | inactive
18 | NCC[C@H]1CC[C@H](NC(=O)Cc2ccncc2)[C@@H](CO)O1 | inactive
19 | C[C@H](CO)N1C[C@H](C)[C@H](CN(C)C(=O)c2ccccc2)OCCCC[C@H](C)Oc2ccc(NC(=O)Cc3ccccc3)cc2C1=O | inactive
20 | COC(=O)[C@@H](N)Cc1ccc(-n2cc(CCC(=O)NO)nn2)cc1 | active
21 | COc1cccc2c1C(=O)c1c(O)c3c(c(O)c1C2=O)C[C@](O)(C(=O)CO)C[C@H]3O[C@H]1C[C@@H](N)[C@@H](O)[C@@H](C)O1 | active

Row | SMILES | cytotoxicity call
22 | Cc1ccc(S(=O)(=O)Nc2ccc3c(c2)C(=O)N([C@@H](C)CO)C[C@@H](C)[C@@H](CN(C)C(=O)Nc2ccccc2)OCCCC[C@@H](C)O3)cc1 | inactive
23 | C[C@H](CO)N1C[C@H](C)[C@H](CN(C)Cc2ccccc2)Oc2c(NS(=O)(=O)c3cn(C)cn3)cccc2C1=O | inactive
24 | C[C@@H]1CN([C@H](C)CO)C(=O)c2cccc(NC(=O)Nc3cccc4ccccc34)c2O[C@H]1CN(C)C(=O)Nc1ccc(F)cc1 | inactive
25 | C[C@@H]1CN([C@@H](C)CO)C(=O)c2cc(NC(=O)Cc3cn(C)c4ccccc34)ccc2O[C@@H]1CN(C)Cc1ccc(-c2ccccc2)cc1 | active
26 | COc1ccc(S(=O)(=O)N(C)C[C@H]2OCCCC[C@H](C)Oc3ccc(NC(=O)C4CCCCC4)cc3C(=O)N([C@@H](C)CO)C[C@@H]2C)cc1 | inactive
27 | Cc1ccc(S(=O)(=O)N(C)C[C@H]2OCCCC[C@H](C)Oc3ccc(NC(=O)Cc4ccccc4)cc3C(=O)N([C@@H](C)CO)C[C@@H]2C)cc1 | active
28 | O=C(CC(=O)N1CCOCC1)N1CCOCC1 | inactive
29 | C[C@@H]1CCCCO[C@H](CN(C)C(=O)Nc2ccc(C(F)(F)F)cc2)[C@H](C)CN([C@H](C)CO)C(=O)c2cc(NC(=O)Cc3ccccc3)ccc2O1 | inactive
30 | CCOC(=O)/C=C(C)/C=C/C=C(C)/C=C/c1c(C)cc(OC)c(C)c1C | inactive
31 | CC(C)NC(=O)Nc1ccc2c(c1)CC(=O)N([C@H](C)CO)C[C@H](C)[C@H](CN(C)Cc1ccc(-c3ccccc3)cc1)O2 | inactive
32 | COc1ccc(COC[C@@]23Oc4ccccc4[C@@H](NC(=S)N2C)[C@@H]3CO[Si](C)(C)C(C)(C)C)cc1 | active
33 | Cc1ccc(S(=O)(=O)Nc2cccc3c2O[C@H](CN(C)Cc2ccc(Cl)c(Cl)c2)[C@H](C)CN([C@H](C)CO)C3=O)cc1 | inactive
34 | C[C@H]1CCCCO[C@@H](CN(C)Cc2ccc(C(F)(F)F)cc2)[C@@H](C)CN([C@@H](C)CO)C(=O)c2cc(NC(=O)Nc3ccc4c(c3)OCO4)ccc2O1 | inactive
35 | CN(C)C(=O)[C@H]1[C@H](CO)[C@H]2Cn3c(ccc(C4=CCCC4)c3=O)[C@@H]1N2S(=O)(=O)c1cn(C)cn1 | inactive
36 | C[C@@H]1CN([C@@H](C)CO)C(=O)c2cc(C#CCN(C)C)cnc2O[C@H]1CN(C)S(=O)(=O)c1cn(C)cn1 | inactive
37 | Cc1ccc(S(=O)(=O)N(C)C[C@H]2Oc3ccc(NC(=O)c4ccncc4)cc3C(=O)N([C@H](C)CO)C[C@@H]2C)cc1 | inactive
38 | C=CCC[C@H](Cc1ccc(F)cc1)C(=O)O[C@H](CNC(=O)[C@@H](CC=C)CC(=O)N[C@@H](CO)Cc1ccccc1)c1ccccc1 | inactive
39 | C[C@@H]1CCCCO[C@H](CN(C)Cc2ccc(Cl)c(Cl)c2)[C@H](C)CN([C@@H](C)CO)C(=O)c2cc(NC(=O)Nc3ccc(F)cc3)ccc2O1 | inactive
40 | O=c1[nH]c(=O)c2cc(Br)ccc2[nH]1 | active
41 | C=CCC[C@H](Cc1ccc(F)cc1)C(=O)OC[C@H](Cc1c[nH]c2ccccc12)NC(=O)[C@H](CC=C)CC(=O)N(CCO)Cc1ccccc1 | inactive
42 | C[C@@H]1CN([C@@H](C)CO)C(=O)c2cc(NC(=O)Nc3ccc4c(c3)OCO4)ccc2O[C@H]1CN(C)Cc1ccc(Oc2ccccc2)cc1 | inactive

Row | SMILES | cytotoxicity call
43 | COc1ccc(S(=O)(=O)N(C)C[C@H]2OCCCC[C@H](C)Oc3ccc(NC(=O)Nc4cccc5ccccc45)cc3C(=O)N([C@H](C)CO)C[C@@H]2C)cc1 | inactive
44 | COc1ccc(NC(=O)Nc2ccc3c(c2)C(=O)N([C@@H](C)CO)C[C@@H](C)[C@@H](CN(C)S(=O)(=O)c2ccc(F)cc2)OCCCC[C@@H](C)O3)cc1 | inactive
45 | C[C@@H]1CN([C@@H](C)CO)C(=O)Cc2cc(NS(=O)(=O)c3cn(C)cn3)ccc2O[C@H]1CN(C)C(=O)Nc1ccc(F)cc1 | inactive
46 | C[C@@H]1CCCCO[C@@H](CN(C)S(=O)(=O)c2cn(C)cn2)[C@H](C)CN([C@H](C)CO)C(=O)c2cc(NS(C)(=O)=O)ccc2O1 | inactive
47 | C[C@@H]1CCCCO[C@@H](CN(C)S(=O)(=O)c2cccs2)[C@H](C)CN([C@H](C)CO)C(=O)c2cc(NC(=O)Nc3ccccc3)ccc2O1 | active
48 | C[C@@H]1CCCCO[C@@H](CN(C)Cc2ccncc2)[C@@H](C)CN([C@H](C)CO)C(=O)c2cc(NC(=O)C3CCCCC3)ccc2O1 | inactive
49 | C[C@@H]1CCCCO[C@H](CN(C)C(=O)Nc2cccc3ccccc23)[C@H](C)CN([C@@H](C)CO)C(=O)c2cc(NS(=O)(=O)c3ccc(F)cc3)ccc2O1 | active
50 | CCCN(CCC)c1cc(N2CCCC2)c2ccccc2c1 | active
51 | C[C@H](NC(=O)C[C@@H]1CC[C@H](NC(=O)CN2CCOCC2)[C@@H](CO)O1)c1ccccc1 | inactive
52 | Cn1cnc(S(=O)(=O)N2C[C@@H](O)COC[C@@H]3O[C@@H](CC(=O)NCc4cccc(F)c4)CC[C@H]32)c1 | inactive
53 | Cc1cc(=O)n2c(C)nnc2[nH]1 | inactive
54 | C[C@H](CO)N1C[C@H](C)[C@H](CN(C)C(=O)Nc2cccc3ccccc23)Oc2ccc(NC(=O)Nc3ccc4c(c3)OCO4)cc2C1=O | inactive
55 | CCS(=O)(=O)Nc1ccc2c(c1)C(=O)N(C)[C@H]1CC[C@@H](CC(=O)NCc3ccccc3F)O[C@H]1CO2 | inactive
56 | CO[C@@H]1CN(C)C(=O)c2ccc(NC(=O)C3CC3)cc2OC[C@H](C)N(C(=O)Cc2ccccn2)C[C@@H]1C | inactive
57 | C[C@@H]1CN([C@H](C)CO)C(=O)c2cc(NC(=O)CCN3CCOCC3)ccc2O[C@H]1CN(C)S(=O)(=O)c1ccc(F)cc1 | inactive
58 | COc1ccc(S(=O)(=O)N(C)C[C@@H]2Oc3ccc(NC(=O)Nc4cccc(C(F)(F)F)c4)cc3CC(=O)N([C@@H](C)CO)C[C@@H]2C)cc1Cl | active
59 | C[C@@H]1CN([C@H](C)CO)C(=O)Cc2cc(NC(=O)CCCCCC(=O)Nc3ccccc3N)ccc2O[C@H]1CN(C)CC1CCCCC1 | inactive
60 | C[C@H]1CN([C@@H](C)CO)C(=O)Cc2cc(NC(=O)Nc3ccc(C(F)(F)F)cc3)ccc2O[C@H]1CN(C)C(=O)NC1CCCCC1 | inactive
61 | C[C@@H]1CCCCO[C@@H](CN(C)C(=O)Nc2cccc3ccccc23)[C@@H](C)CN([C@H](C)CO)C(=O)c2cc(NS(=O)(=O)c3ccccc3)ccc2O1 | inactive
